# Where “and” joins values, the source holds several entries; their conditions need not be identical. Equal entries are not always repeated. Records with an inconclusive call do not appear. A call without a number means that no potency is given here. Calls of active or inactive are those of the source. Unless noted, the call rests on the fitted dose curve; in most records, active means well fitted curve in the direction sought with a large enough effect; inconclusive means small, poorly fitted or top-dose-only effect, or another doubt; inactive means no such curve, though single readings can be large; an effect the other way counts as inactive or inconclusive.
# Tests used:
# [1] = Primary qHTS for inhibitors of La Crosse Virus (LACV) - induced cell death in SH-SY5Y cells (AID 1508616);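 further: top concentration of the series differs between compounds; higher means more rescue of cells from virus-induced death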
# In short: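 Cytopathicity rescue screen: compounds pinned onto SH-SY5Y cells, which are then infected with LACV (MOI 0.01) and held 6 days at 37C. Percent activity is scaled between infected DMSO control and uninfected DMSO control.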
# [2] = molecular target: Calcium and integrin-binding protein 1 (Homo sapiens) (UniProt Q99828); assay: Validation qHTS for Identification of Calcium Integrin Binding protein 1 (CIB1) Competitor (AID 1508618)
# In short: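 In this qHTS validation, the LOPAC set (up to 114 uM) was tested for blocking CIB1 binding to a fluorescein-tagged alphaIIb peptide, with FP detection at 480/540 nm.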
# Papain (Carica papaya) = Papain (Carica papaya) (UniProt P00784); assay: Primary qHTS assay for inhibitors of the protease papain (AID 1645873);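 further: papain turnover of Z-FR-AMC read as the AMC fluorescence gain over 10 min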; further: potency means the concentration at half of the fitted maximal effect
# [3] = molecular target: Rap guanine nucleotide exchange factor 3 (Homo sapiens) (UniProt O95398); assay: Confirmatory qHTS for antagonist of cAMP-regulated guanine nucleotide exchange factor 3 (EPAC1) (AID 1645880); further: nearly all actives have a fitted effect of over 55% in size
# In short: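 Released BODIPY-GDP fluoresces less than Rap1-bound BODIPY-GDP; the signal is followed at 480/540 nm at 5-min intervals over 30 min, after 5 min at room temperature. Reactions contain 100 nM EPAC1, 250 nM RAP1B-BODIPY-GDP and 50 uM GDP; results are normalized to ATA and DMSO.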
# [4] = Primary qHTS for small molecule stabilizers of the endoplasmic reticulum resident proteome: Secreted ER Calcium Modulated Protein (SERCaMP) assay (AID 1508630)
# In short: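 The SH-SY5Y reporter protocol was run at 3 concentrations up to 38.3 uM (primary) or 11 concentrations (follow-up): 16 h compound, 100 nM thapsigargin for 4 h, then extracellular luciferase luminescence.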
# [5] = Primary qHTS for inhibitors of nuclear receptor binding SET domain protein 2 (NSD2) in an isogenic RCH-ACV NSD2 p.E1099K mutant (9B) (AID 1645876); further: nearly all actives have a fitted effect of over 70% in size
# [6] = Primary qHTS for inhibitors of nuclear receptor binding SET domain protein 2 (NSD2) in an RCH-ACV wild type WT cells (2C) (AID 1645877); further: nearly all actives have a fitted effect of over 70% in size; further: potency means the concentration at half of the fitted maximal effect
# [7] = molecular target: Catechol O-methyltransferase (Homo sapiens) (UniProt P21964); assay: Confirmatory Screen for Target Class Profiling of Small Molecule Inhibitors of Methyltransferases (AID 1745852; calls by dose curve; further: potency means the concentration at half of the fitted maximal effect); details: MTase-Glo luminescence, SAH detection, recombinant enzyme; measured here: COMT max response; stronger effect = lower value
# [8] = molecular target: Guanidinoacetate N-methyltransferase (Homo sapiens) (UniProt Q14353); assay: as above; details: MTase-Glo luminescence, SAH detection, recombinant enzyme; activity change, negative = inhibition: at 57.3 µM (top of the series)
# [9] = molecular target: Nicotinamide N-methyltransferase (Homo sapiens) (UniProt P40261); assay: as above; details: MTase-Glo luminescence, SAH detection, recombinant enzyme; measured here: NNMT max response; stronger effect = lower value
# [10] = molecular target: Phenylethanolamine N-methyltransferase (Homo sapiens) (UniProt P11086); assay: as above; details: MTase-Glo luminescence, SAH detection, recombinant enzyme; measured here: PNMT max response; stronger effect = lower value
# [11] = molecular target: Rap guanine nucleotide exchange factor 3 (Homo sapiens) (UniProt O95398); assay: Confirmatory qHTS for agonist of cAMP-regulated guanine nucleotide exchange factor 3 (EPAC1) (AID 1645881);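 further: EPAC1 catalysed release of BODIPY-GDP from Rap1B seen as fluorescence loss; nearly all actives have a fitted effect of over 75% in size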
# [12] = molecular target: Rap guanine nucleotide exchange factor 4 (Homo sapiens) (UniProt Q8WZA2); assay: Confirmatory qHTS for agonist of cAMP-regulated guanine nucleotide exchange factor 4 (EPAC2) (AID 1645884);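 further: nucleotide exchange releases bodipy-GDP from Rap1 and this lowers its fluorescence; nearly all actives have a fitted effect of over 65% in size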
# [13] = molecular target: Rap guanine nucleotide exchange factor 4 (Homo sapiens) (UniProt Q8WZA2); assay: Confirmatory qHTS for antagonist of cAMP-regulated guanine nucleotide exchange factor 4 (EPAC2) (AID 1645885); further: potency means the concentration at half of the fitted maximal effect; nearly all actives have a fitted effect of over 25% in size
# [14] = molecular target: Rap guanine nucleotide exchange factor 3 (Homo sapiens) (UniProt O95398); assay: Counterscreen qHTS for antagonist of cAMP-regulated guanine nucleotide exchange factor 3 (EPAC1) (AID 1645888)
# In short: (§1)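 Rap1B–BODIPY-GDP (250 nM) with 50 uM GDP; compounds pin-transferred to 9.74 nM–152 uM final (activator) or from 7.32 nM upwards (inhibitor). Fluorescence Ex/Em 480/540 nm read at 5 and 30 min, then after adding cAMP or buffer, at room temperature.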
# [15] = molecular target: Rap guanine nucleotide exchange factor 3 (Homo sapiens) (UniProt O95398); assay: Counterscreen qHTS for agonist of cAMP-regulated guanine nucleotide exchange factor 3 (EPAC1) (AID 1645889); further: nearly all actives have a fitted effect of over 40% in size
# In short: as §1
# Chain of Papain (Carica papaya) (P00784 whole entry, looked up): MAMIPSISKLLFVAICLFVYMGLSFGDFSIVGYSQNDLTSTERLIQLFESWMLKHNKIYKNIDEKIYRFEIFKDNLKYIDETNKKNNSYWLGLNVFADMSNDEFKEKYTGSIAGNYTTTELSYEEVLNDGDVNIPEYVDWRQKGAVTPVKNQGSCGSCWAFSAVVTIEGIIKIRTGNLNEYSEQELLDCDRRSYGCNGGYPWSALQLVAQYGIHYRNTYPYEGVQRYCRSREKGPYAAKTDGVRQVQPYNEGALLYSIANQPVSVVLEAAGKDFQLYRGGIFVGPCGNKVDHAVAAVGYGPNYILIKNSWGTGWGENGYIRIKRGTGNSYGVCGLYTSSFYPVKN
# Chain of Rap guanine nucleotide exchange factor 4 (Homo sapiens) (Q8WZA2 whole entry, looked up): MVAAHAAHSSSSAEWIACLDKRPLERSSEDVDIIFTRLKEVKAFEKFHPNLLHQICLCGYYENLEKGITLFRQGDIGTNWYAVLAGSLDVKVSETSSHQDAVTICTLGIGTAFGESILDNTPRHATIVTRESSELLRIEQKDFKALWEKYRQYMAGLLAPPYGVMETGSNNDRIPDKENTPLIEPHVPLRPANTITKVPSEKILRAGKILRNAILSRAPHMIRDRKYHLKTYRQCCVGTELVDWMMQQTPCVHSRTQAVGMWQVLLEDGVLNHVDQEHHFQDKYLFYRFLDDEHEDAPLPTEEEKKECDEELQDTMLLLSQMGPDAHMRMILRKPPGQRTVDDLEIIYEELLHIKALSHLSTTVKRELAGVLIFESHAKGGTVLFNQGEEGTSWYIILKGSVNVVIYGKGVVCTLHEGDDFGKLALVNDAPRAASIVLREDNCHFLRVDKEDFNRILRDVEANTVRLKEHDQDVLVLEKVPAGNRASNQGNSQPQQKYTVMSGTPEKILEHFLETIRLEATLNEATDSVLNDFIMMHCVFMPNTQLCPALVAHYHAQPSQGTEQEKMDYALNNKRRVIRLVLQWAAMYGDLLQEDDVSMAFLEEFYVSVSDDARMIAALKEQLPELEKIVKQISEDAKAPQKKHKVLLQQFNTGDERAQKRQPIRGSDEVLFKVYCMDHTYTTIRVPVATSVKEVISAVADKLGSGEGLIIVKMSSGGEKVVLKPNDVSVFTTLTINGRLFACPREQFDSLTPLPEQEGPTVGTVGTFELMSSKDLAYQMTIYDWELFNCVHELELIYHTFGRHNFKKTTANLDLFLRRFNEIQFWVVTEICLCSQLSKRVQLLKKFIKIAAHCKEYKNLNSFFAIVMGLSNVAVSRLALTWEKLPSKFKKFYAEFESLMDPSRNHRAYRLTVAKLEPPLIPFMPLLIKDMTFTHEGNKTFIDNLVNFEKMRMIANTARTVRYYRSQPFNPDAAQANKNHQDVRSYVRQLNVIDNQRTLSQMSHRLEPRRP
# Chain of Catechol O-methyltransferase (Homo sapiens) (P21964 whole entry, looked up): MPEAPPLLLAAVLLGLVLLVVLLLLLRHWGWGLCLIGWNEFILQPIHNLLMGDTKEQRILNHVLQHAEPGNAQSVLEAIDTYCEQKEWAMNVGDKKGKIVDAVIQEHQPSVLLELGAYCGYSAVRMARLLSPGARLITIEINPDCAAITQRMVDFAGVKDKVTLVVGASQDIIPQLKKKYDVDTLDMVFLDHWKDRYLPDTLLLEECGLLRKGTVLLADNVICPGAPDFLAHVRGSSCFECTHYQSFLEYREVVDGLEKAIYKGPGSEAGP
# Chain of Calcium and integrin-binding protein 1 (Homo sapiens) (Q99828 whole entry, looked up): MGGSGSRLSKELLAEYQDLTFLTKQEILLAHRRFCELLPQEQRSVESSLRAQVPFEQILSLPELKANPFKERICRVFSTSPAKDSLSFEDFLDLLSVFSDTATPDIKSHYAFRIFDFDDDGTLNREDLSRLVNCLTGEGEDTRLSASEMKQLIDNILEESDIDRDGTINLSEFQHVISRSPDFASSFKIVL
# Chain of Nicotinamide N-methyltransferase (Homo sapiens) (P40261 whole entry, looked up): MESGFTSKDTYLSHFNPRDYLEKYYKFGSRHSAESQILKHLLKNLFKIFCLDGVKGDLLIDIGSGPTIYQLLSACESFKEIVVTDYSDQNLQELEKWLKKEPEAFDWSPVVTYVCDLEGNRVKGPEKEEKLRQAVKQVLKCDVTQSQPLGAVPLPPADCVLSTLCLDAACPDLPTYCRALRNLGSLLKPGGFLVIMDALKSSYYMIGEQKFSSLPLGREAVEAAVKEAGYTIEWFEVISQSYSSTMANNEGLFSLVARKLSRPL
# Chain of Phenylethanolamine N-methyltransferase (Homo sapiens) (P11086 whole entry, looked up): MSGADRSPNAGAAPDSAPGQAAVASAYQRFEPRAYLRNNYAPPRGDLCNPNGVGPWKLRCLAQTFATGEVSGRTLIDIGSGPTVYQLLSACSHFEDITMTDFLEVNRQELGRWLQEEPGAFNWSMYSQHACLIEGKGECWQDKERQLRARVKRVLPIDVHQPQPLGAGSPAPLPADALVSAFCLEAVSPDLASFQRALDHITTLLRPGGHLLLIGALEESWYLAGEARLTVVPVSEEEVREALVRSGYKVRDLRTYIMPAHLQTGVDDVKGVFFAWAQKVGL
# Chain of Rap guanine nucleotide exchange factor 3 (Homo sapiens) (O95398 whole entry, looked up): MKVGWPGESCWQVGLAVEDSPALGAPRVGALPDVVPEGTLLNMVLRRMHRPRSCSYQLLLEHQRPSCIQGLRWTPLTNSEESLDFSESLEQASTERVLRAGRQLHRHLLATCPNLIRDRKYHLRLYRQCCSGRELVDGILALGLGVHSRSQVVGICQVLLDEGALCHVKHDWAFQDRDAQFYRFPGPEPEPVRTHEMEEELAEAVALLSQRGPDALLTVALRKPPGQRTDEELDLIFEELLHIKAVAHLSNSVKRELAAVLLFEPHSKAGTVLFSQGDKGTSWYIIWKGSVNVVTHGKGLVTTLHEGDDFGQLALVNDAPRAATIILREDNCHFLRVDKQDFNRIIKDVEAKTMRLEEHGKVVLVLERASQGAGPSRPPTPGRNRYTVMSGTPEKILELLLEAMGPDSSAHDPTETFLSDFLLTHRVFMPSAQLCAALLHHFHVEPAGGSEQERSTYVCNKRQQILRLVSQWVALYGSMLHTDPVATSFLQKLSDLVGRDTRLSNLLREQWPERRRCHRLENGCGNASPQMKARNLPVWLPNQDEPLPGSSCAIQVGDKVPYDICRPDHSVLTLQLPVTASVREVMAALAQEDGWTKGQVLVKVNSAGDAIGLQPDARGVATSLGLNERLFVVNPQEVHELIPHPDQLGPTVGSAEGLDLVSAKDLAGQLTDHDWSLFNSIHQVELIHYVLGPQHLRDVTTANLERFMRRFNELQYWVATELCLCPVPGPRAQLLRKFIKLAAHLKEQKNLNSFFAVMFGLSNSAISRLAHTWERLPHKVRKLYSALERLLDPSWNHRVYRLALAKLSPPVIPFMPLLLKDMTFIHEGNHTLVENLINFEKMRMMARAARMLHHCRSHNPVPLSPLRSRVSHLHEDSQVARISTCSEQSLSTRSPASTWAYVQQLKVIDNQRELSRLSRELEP
smiles,measurement,setting,value
CCc1ccc2c(-c3cccc(Cl)c3)nc(=O)n(CC)c2n1,Potency,[1],inactive
same,Potency,[2],inactive
same,Potency,Papain (Carica papaya),inactive
N=C(N)c1ccccc1,Potency,[1],inactive
same,Potency,[2],inactive
same,Potency,Papain (Carica papaya),inactive
c1ccc(C(NCCNC(c2ccccc2)c2ccccc2)c2ccccc2)cc1,Potency,[1],inactive
same,Potency,[2],inactive
same,Potency,Papain (Carica papaya),inactive
COC(=O)C(C)(N)Cc1ccc(O)cc1 (centres undefined),Potency,[1],inactive
same,Potency,[2],inactive
same,Potency,Papain (Carica papaya),inactive
CC(N)=NCCCC[C@@H](N)C(=O)O,Potency,[1],inactive
same,Potency,[2],inactive
same,Potency,Papain (Carica papaya),inactive
CC1=C(C(=O)O)N2C(=O)[C@@H](NC(=O)C(N)C3=CCC=CC3)[C@H]2SC1 (some centres undefined),Potency,[1],inactive
same,Potency,[2],inactive
same,Potency,Papain (Carica papaya),inactive
CCCCCCCCCC(=O)NC(CN1CCOCC1)[C@H](O)c1ccccc1 (some centres undefined),Potency,[1],inactive
same,Potency,[2],inactive
same,Potency,Papain (Carica papaya),inactive
O=C(O)CCC/C=C\C[C@@H]1[C@@H](/C=C/[C@H](O)C2Cc3ccccc3C2)[C@@H](F)C[C@@H]1O,Potency,[1],inactive
same,Potency,[2],inactive
same,Potency,Papain (Carica papaya),inactive
CCCCS(=N)(=O)CC[C@H](N)C(=O)O (some centres undefined),Potency,[1],inactive
same,Potency,[2],inactive
same,Potency,Papain (Carica papaya),inactive
C=C1C[C@@]23CC[C@H]4[C@@](C)(CCC[C@@]4(C)C(=O)OC4OC(CO)C(O)C(O)C4O)[C@@H]2CC[C@]1(OC1OC(CO)C(O)C(O)C1OC1OC(CO)C(O)C(O)C1O)C3 (some centres undefined),Potency,[1],inactive
same,Potency,[2],inactive
same,Potency,Papain (Carica papaya),inactive
C=C1C[C@@]23CC[C@H]4[C@@](C)(CCC[C@@]4(C)C(=O)O)[C@@H]2CC[C@]1(O)C3,Potency,[1],inactive
same,Potency,[2],inactive
same,Potency,Papain (Carica papaya),inactive
NCCCCN,Potency,[1],inactive
same,Potency,[2],inactive
same,Potency,Papain (Carica papaya),inactive
O=S(=O)(c1cccc2c(Cl)cccc12)N1CCCNCC1,Potency,[1],inactive
same,Potency,[2],inactive
same,Potency,Papain (Carica papaya),inactive
CC(=O)SC1CC2=CC(=O)CC[C@]2(C)C2CC[C@@]3(C)C(CC[C@@]34CCC(=O)O4)C12 (some centres undefined),Potency,[1],inactive
same,Potency,[2],inactive
same,Potency,Papain (Carica papaya),inactive
CC[C@H](NC(=O)c1c(C)c(-c2ccccc2)nc2ccccc12)c1ccccc1,Potency,[1],inactive
same,Potency,[2],inactive
same,Potency,Papain (Carica papaya),inactive
CCCCOC(=O)NS(=O)(=O)c1sc(CC(C)C)cc1-c1ccc(Cn2c(CC)nc3c(C)cc(C)nc32)cc1,Potency,[1],inactive
same,Potency,[2],inactive
same,Potency,Papain (Carica papaya),inactive
Nc1nc2[nH]c(=O)cnc2c(=O)[nH]1,Potency,[1],inactive
same,Potency,[2],inactive
same,Potency,Papain (Carica papaya),inactive
Nc1ccc(N2C(=O)c3ccccc3C2=O)c(Cl)c1,Potency,[1],inactive
same,Potency,[2],inactive
same,Potency,Papain (Carica papaya),inactive
O=C(O)c1cc(=O)cc(C(=O)O)[nH]1,Potency,[1],inactive
same,Potency,[2],inactive
same,Potency,Papain (Carica papaya),inactive
CC(=O)O[C@H]1Cc2ccccc2N(C(N)=O)c2ccccc21,Potency,[1],inactive
same,Potency,[2],inactive
same,Potency,Papain (Carica papaya),inactive
N[C@H](C(=O)O)[C@H](Cc1ccccc1)C(=O)O,Potency,[1],inactive
same,Potency,[2],inactive
same,Potency,Papain (Carica papaya),inactive
C#CC(N)CCC(=O)O (centres undefined),Potency,[1],inactive
same,Potency,[2],inactive
same,Potency,Papain (Carica papaya),inactive
NC(=Nc1ccccc1)NC(=O)c1nc(Cl)c(N)nc1N,Potency,[1],inactive
same,Potency,[2],inactive
same,Potency,Papain (Carica papaya),25.1 µM (active)
CCCC(=O)NCCc1c2n(c3ccc(OC)cc13)CCCc1ccccc1-2,Potency,[3],inactive
C[C@@]1(C2CCCC2)Cc2cc(OCC(=O)O)c(Cl)c(Cl)c2C1=O,Potency,[3],inactive
COc1cc(/C=C(\C#N)C(=O)Nc2nnc(C(F)(F)F)s2)ccc1OCc1ccc(C(F)(F)F)cc1C(F)(F)F,Potency,[1],inactive
same,Potency,[4],inactive
same,Potency,[5],inactive
same,Potency,[6],inactive
N#C/C(=C\c1ccc(O)c(O)c1)C(=O)NCCCNC(=O)/C(C#N)=C/c1ccc(O)c(O)c1,Potency,[1],inactive
same,Potency,Papain (Carica papaya),22.4 µM (active)
same,activity,[7],-50.9%
same,Potency,[8],4.85 µM (active)
same,activity,[9],-44.4%
same,activity,[10],-72.8%
CCCCCCCCCCCCCCCCCCOC[C@H](COP(=O)([O-])OCC[N+](C)(C)C)OC,Potency,[2],inactive
same,Potency,[4],inactive
same,Potency,Papain (Carica papaya),inactive
O=c1cc(-c2ccccc2)[nH]c2nc(Cl)ccc12,Potency,[2],inactive
same,Potency,[4],inactive
same,Potency,Papain (Carica papaya),inactive
CN1C2CCC1CC(OC(c1ccccc1)c1ccccc1)C2 (centres undefined),Potency,[2],inactive
same,Potency,Papain (Carica papaya),inactive
CCCC[C@@]1(C2CCCC2)Cc2cc(OCC(=O)O)c(Cl)c(Cl)c2C1=O,Potency,[1],inactive
same,Potency,[4],inactive
same,Potency,Papain (Carica papaya),25.1 µM (active)
same,Potency,[11],inactive
same,Potency,[12],inactive
same,Potency,[13],6.01 µM (active) and 3.5 µM (active)
same,outcome,[14],inactive
same,outcome,[15],inactive
same,activity,[7],8.39%
same,"activity change, negative = inhibition",[8],7.65%
same,activity,[9],-66.3%
same,activity,[10],7.03%
CN(C)S(=O)(=O)c1ccc2c(c1)/C(=C/c1cc3c([nH]1)CCCC3)C(=O)N2,Potency,[2],inactive
same,Potency,[4],inactive
same,Potency,Papain (Carica papaya),inactive
same,Potency,[6],2.59 µM (active)
O=c1cc(O)cc(/C=C/c2ccc(O)c(O)c2)o1,Potency,[2],inactive
NCC(O)C1CCCCCCC1 (centres undefined),Potency,[2],inactive
same,Potency,[4],inactive
same,Potency,Papain (Carica papaya),inactive
same,activity,[7],-3.91%
same,"activity change, negative = inhibition",[8],2.24%
same,activity,[9],-12%
same,activity,[10],-45.1%
Nc1ccc(-c2nc3ccc(-c4nc5ccc(N)cc5[nH]4)cc3[nH]2)cc1,Potency,[4],inactive
